C diff HTS = C. difficile growth inhibition. Clostridium difficile clinical isolate growth, OD600, 24 h; stronger effect = lower value. growth activity, negative = inhibition, % at 16 µg/mL (by protocol). 86,000 compounds, 0.25% hits;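 active means mean growth activity at or below -80% and every replicate also at or below -80%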;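 further: 0% = DMSO wells and -100% = levofloxacin 16 µg/mL wells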
Pf Dd2 inh = P. falciparum Dd2 growth inhibition. SYBR Green, 72 h; stronger effect = lower value. activity change, % at 10 µM. 94,000 compounds, 2.3% hits; in the data active means activity change below about -80%
T cruzi growth-1 = T. cruzi proliferation inhibition | T. cruzi beta-gal in NIH3T3, GalScreen luminescence, 90 h | inhibition, % at 8.34 µM | 77,000 compounds, 5.9% hits;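 active means mean inhibition above about 93%, with at least 55% of replicates each passing it, limit read from the data, passing the limit was not always enough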
T cruzi growth-2 = Trypanosoma cruzi proliferation inhibition. shares compounds with T cruzi growth-1. 5,600 compounds, 72% hits. inhibition, % at 8.35 µM. T. cruzi beta-gal in NIH3T3, GalScreen luminescence, 90 h;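 active means mean replicate inhibition above about 95% and at least 55% of replicates individually reaching it, limit read from the data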
T cruzi growth-3 = inhibitors of T. cruzi proliferation | inhibition, % at 2.09 µM | 5,600 compounds, 21% hits | AID 651740 | shares compounds with T cruzi growth-1 | T. cruzi beta-gal in NIH3T3, GalScreen luminescence, 90 h;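 active means mean inhibition above about 95%, with at least 55% of replicates also reaching it, limit read from the data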;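 further: plate controls were neutral control median for no effect and positive control median for full effect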
NIH3T3 tox = kills mouse NIH/3T3 fibroblasts; shares compounds with T cruzi growth-1; NIH/3T3 viability, CellTiter-Glo ATP luminescence, 90 h; cytotoxicity (signal decrease), % at 8.35 µM; 5,600 compounds, 14% hits; AID 651742;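 active means mean signal decrease across replicates above about 35% based on untreated-well scatter, with enough replicates individually passing, limit read from the data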;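 further: 0% = median of neutral control wells and 100% = median of positive control wells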
3T3 cytotox 2 = kills mouse NIH/3T3 fibroblasts. shares compounds with T cruzi growth-1. NIH/3T3 viability, CellTiter-Glo ATP luminescence, 90 h. inhibition, % at 24.9 µM. 5,600 compounds, 56% hits. AID 651744;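 active means mean loss of cell viability signal at or above a set limit, and enough replicates individually reaching it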;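 further: 0% = median of neutral control wells and 100% = median of positive control wells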
The depositor's hits bear a star; / = no result shown. An excerpt weighted towards active compounds, which were near 6.7% of everything screened.

SMILES	C diff HTS	Pf Dd2 inh	T cruzi growth-1	others
N#Cc1ccc(-c2ccc([C@@H]3[C@@H](CO)N4CCCCN(C(=O)Cc5ccccc5)C[C@H]34)cc2)cc1	1	18	42
CCCC#Cc1ccc([C@@H]2[C@H](CO)N3CCCCN(C(=O)Cc4ccccn4)C[C@@H]23)cc1	-6	-51	55
CCN1[C@@H]2Cn3c(ccc(-c4cccc(OC)c4)c3=O)[C@H]1[C@@H](C(=O)OC)[C@@H]2CO	1	6	8
O=C(Cc1ccccn1)N1CCCCN2[C@H](CO)[C@H](c3ccc(C#Cc4ccccc4)cc3)[C@@H]2C1	-18	-71	116*	T cruzi growth-2=109*;T cruzi growth-3=70;NIH3T3 tox=36*;3T3 cytotox 2=46*
CC(C)CC#Cc1ccc([C@@H]2[C@H](CO)N3CCCCN(C(=O)Cc4ccccn4)C[C@@H]23)cc1	-10	-33	97*	T cruzi growth-2=108*;T cruzi growth-3=73;NIH3T3 tox=15;3T3 cytotox 2=104*
O=C(Cc1ccccc1)N1C[C@H]2[C@@H](c3ccccc31)[C@@H](CO)N2Cc1ccccc1	-9	2	42
COC(=O)[C@@H]1[C@@H](CO)[C@@H]2Cn3c(ccc(C4=CCCCC4)c3=O)[C@H]1N2Cc1ccccc1OC	0	-16	/
CC(C)CC#Cc1ccc([C@@H]2[C@@H](CO)N3CCCCN(C(=O)Cc4ccccn4)C[C@H]23)cc1	-10	0	88
CC=Cc1ccc2n(c1=O)C[C@H]1[C@H](CO)[C@@H](C(=O)OC)[C@@H]2N1C(=O)CC (mixture of isomers)	-1	/	30
COC(=O)[C@H]1[C@H](CO)[C@H]2Cn3c(ccc(-c4ccc(F)cc4)c3=O)[C@@H]1N2Cc1cccnc1	-6	/	-110
N#Cc1cccc(-c2ccc([C@H]3[C@@H](CO)N4CCCCN(C(=O)Cc5cccnc5)C[C@H]34)cc2)c1	-3	2	88
C[C@@H]1CN([C@H](C)CO)C(=O)c2c(c3ccccc3n2C)-c2ccccc2CO[C@H]1CN(C)C(=O)Oc1ccccc1	-3	-12	/
COC(=O)[C@H]1[C@H](CO)[C@H]2Cn3c(cccc3=O)[C@@H]1N2C(=O)C1CCCC1	-1	-17	32
O=C(NC[C@H]1CC[C@H]2[C@H](CN2Cc2cccnc2)O1)C1CC1	-6	44	/
N#Cc1cccc(-c2ccc([C@@H]3[C@@H](CO)N4CCCCN(C(=O)Cc5ccncc5)C[C@H]34)cc2)c1	5	-16	108*	T cruzi growth-2=52;T cruzi growth-3=-8;NIH3T3 tox=14;3T3 cytotox 2=37*
COCC(=O)N1[C@@H]2c3ccc(C4=CCCC4)c(=O)n3C[C@H]1[C@H](CO)[C@H]2C(=O)OC	1	19	34
